The list is not random: actives were taken first. Their share in the collection is about 2.4%.
NSD2 HMT inh = NSD2 histone methyltransferase inhibitors, primary screen, biochemical, AlphaScreen, single concentration, set 2 | AID 743445, 2014 | hit rate 0.54% among 310,000 | NSD2 peptide methylation, 120 min | inhibition, % at 12.5 µM
Dyrk1A ADPGlo = rat Dyrk1A kinase inhibitors, primary screen, biochemical, single point, plate reader. ADP-Glo luminescence, NFATc1 peptide. Dual specificity tyrosine-phosphorylation-regulated kinase 1A (Rattus norvegicus), Q63470. inhibition, % at 12.5 µM. hit rate 0.43% among 310,000. AID 504441, 2011
miR122 inh = miR-122 Renilla sensor signal increase in Huh7, primary screen, miR-122 inhibitor project, cell-based, single point, plate reader; Huh7 miR-122 Renilla luciferase sensor, 48 h; neutral wells = 0, positive control = 100; activation (reporter increase), % at 12.5 µM; hit rate 0.3% among 340,000; AID 602342, 2012;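 active = mean replicate activation score at least 90 and every replicate individually at or above 90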;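 also: higher luciferase means less miR-122 activity so hits act as miR-122 inhibitors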
Wnt act = Wnt/beta-catenin pathway activators, primary screen, cell-based, plate reader, single point; Wnt/beta-catenin reporter cell assay, activator; activation, % at 9.35 µM; hit rate 1.2% among 300,000; AID 743398, 2014; in the data active = activation above about 30%, passing the limit was not always enough
MITF act = activators of MITF-driven TRPM1 promoter reporter, primary screen, cell-based, SK-MEL-5, luciferase, single point. activation, % at 12.5 µM. hit rate 0.75% among 300,000. SK-MEL-5 TRPM1-promoter luciferase, 24 h; % of positive control, neutral wells = 0;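 active = mean activation of at least 80% with every replicate also reaching 80%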
GSIS activator = GLuc luminescence reporter in INS-1E cells, primary screen for activators of glucose-dependent secretion of insulin. activation, % at 16.6 µM. INS-1E GLuc reporter insulin secretion, 2-3 h. AID 743287, 2014. hit rate 0.61% among 370,000;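 active = lowest replicate activation of at least 40%, so every replicate reaches that level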
Large screens that a line does not name were inactive. Rule as the data show it, unless noted: active = inhibition above about 50%; inactive = the rest.

COC(=O)[C@H]1[C@H](CO)[C@H]2Cn3c(ccc(-c4ccc(F)cc4)c3=O)[C@@H]1N2C(C)=O	none (no result: NSD2 HMT inh, Dyrk1A ADPGlo, Wnt act, MITF act)
C[C@H](CO)N1C[C@H](C)[C@H](CN(C)C(=O)Oc2ccccc2)OCc2ccccc2-c2c(n(C)c3ccccc23)C1=O	none (no result: NSD2 HMT inh, Dyrk1A ADPGlo, miR122 inh, Wnt act, MITF act)
Cc1ccc(N)c(C(=O)c2ccc(Br)cc2)c1	none (no result: miR122 inh)
Cn1cc(C(=O)OCC(=O)N2CCCCC2)c2ccccc21	Wnt act 50
O=C1C(=O)N(c2ccccc2)P(=O)(N(CCCl)CCCl)N1c1ccccc1	Wnt act 37, MITF act 99 (no result: miR122 inh, GSIS activator)
COc1ccc(NC2=NC(C)(C)CS2)cc1	MITF act 95 (no result: Dyrk1A ADPGlo)
CNc1cc(Cl)c2nonc2c1[N+](=O)[O-]	GSIS activator 51 (no result: miR122 inh)
CN1C(=O)/C(=C\c2ccc(N3CCCCC3)o2)C(=O)NC1=S	Wnt act 50 (no result: NSD2 HMT inh, MITF act, GSIS activator)
CN1CCN(c2ccc(Cl)cc2N)CC1	none (no result: miR122 inh, MITF act)
O=C(Cc1ccc(Cl)c(Cl)c1)NCC1(N2CCOCC2)CCCCC1	Wnt act 45 (no result: miR122 inh)
CC(=O)N1C2CN(C)CC1C2c1ccc(Br)cc1 (configuration not stated)	none (no result: NSD2 HMT inh, Dyrk1A ADPGlo, miR122 inh, Wnt act, MITF act)
O=C1NC(=O)C(CCc2ccncc2)(Cc2cccc(Cl)c2Cl)C(=O)N1c1ccc(Br)cc1 (configuration not stated)	miR122 inh 491 (no result: Dyrk1A ADPGlo)
CN(C)c1ccccc1	none (no result: Dyrk1A ADPGlo, MITF act)
COc1cc2c(c(OC)c1OC)-c1ccc(O)c(=O)cc1C(NC(C)=O)CC2 (configuration not stated)	miR122 inh 97
CN1C(=O)/C(=C\c2ccc(N3CCCCCC3)cc2)C(=O)NC1=S	none (no result: miR122 inh, MITF act)
O=C(C1CC(c2ccc(Cl)c(Cl)c2)=NO1)N1CCC2(CC1)OCCO2 (configuration not stated)	MITF act 117 (no result: Wnt act)
C[C@H](CO)N1C[C@H](C)[C@@H](CN(C)C(=O)Oc2ccccc2)OCc2ccccc2-c2c(n(C)c3ccccc23)C1=O	none (no result: NSD2 HMT inh, Dyrk1A ADPGlo, miR122 inh, Wnt act, MITF act)
CN1CCN(c2ccc([N+](=O)[O-])c3no[n+]([O-])c23)CC1	NSD2 HMT inh 97
CC(C)NC(=O)N1C[C@@H]2C(c3ccc(Br)cc3)[C@H](C1)N2CC1CC1 (some centres not stated)	none (no result: NSD2 HMT inh, Dyrk1A ADPGlo, miR122 inh, Wnt act, MITF act)
Cc1ccc(OP(=O)(Nc2cccc(C)c2)Oc2ccc(C)cc2)cc1	miR122 inh 187
COc1ccc(NC2=NCC(C)S2)cc1 (configuration not stated)	none (no result: miR122 inh)
CN1/C(=C\C=C2C(=O)NC(=O)NC2=O)C(C)(C)c2ccccc21	none (no result: miR122 inh)
Cc1ccc(-n2c(=S)[nH]c3ccccc3c2=O)cc1F	none (no result: Dyrk1A ADPGlo, MITF act)
COc1nc(NC(C)C)nc(NC(C)C)n1	GSIS activator 69 (no result: miR122 inh, Wnt act)
O=C(O)CC1OCC=C2CN3CCC45c6ccccc6NC4C1C2CC35 (configuration not stated)	none
Cc1oc2ccc(OC(=O)N(C)C)cc2c1C(=O)OC(C)C	miR122 inh 143 (no result: MITF act, GSIS activator)
COC(=O)CCCC(NC(=S)N1CC2C[C@@H](C1)Cn1c2cccc1=O)C(=O)OC (some centres not stated)	GSIS activator 40 (no result: Dyrk1A ADPGlo)
COc1ccc(CN2CCN(Cc3ccccc3F)CC2)cc1	GSIS activator 43
COc1cccc(-c2ccc([C@@H]3[C@H](CO)N4CCCCN(C(=O)Cc5ccncc5)C[C@@H]34)cc2)c1	none (no result: NSD2 HMT inh, Dyrk1A ADPGlo, Wnt act, MITF act)
COCCNC(=O)c1c(N)n(CCC(C)C)c2nc3ccccc3nc12	none (no result: Wnt act)
CS(=O)(=O)N1C[C@@H]2C(c3ccc(Br)cc3)[C@H](C1)N2CC1CC1 (some centres not stated)	none (no result: NSD2 HMT inh, Dyrk1A ADPGlo, miR122 inh, Wnt act, MITF act)
CN1CCN(c2ccc(S(C)(=O)=O)cc2[N+](=O)[O-])CC1	none
Cc1ccc(N)c(N)c1	MITF act 99 (no result: NSD2 HMT inh, Dyrk1A ADPGlo)
CCOC(=O)c1c(-c2ccc(OC)cc2)oc2ccc(OC(=O)N(C)C)cc12	none (no result: NSD2 HMT inh)
N#Cc1cccc(-c2ccc([C@H]3[C@H]4CN(C(=O)Cc5ccncc5)CCCCN4[C@H]3CO)cc2)c1	none (no result: NSD2 HMT inh, Dyrk1A ADPGlo, Wnt act, MITF act)
O=c1c2ccccc2[nH]c(=S)n1-c1ccc2c(c1)OCCO2	Wnt act 37 (no result: miR122 inh, MITF act)
COc1ccc(N2C(=O)NC(=O)/C(=C/c3cccc(OC(=O)c4cccs4)c3)C2=O)cc1Cl	none (no result: Dyrk1A ADPGlo, miR122 inh, MITF act)
COc1ccc(-c2nc3ccccc3n2OC(=O)N(C)C)cc1	miR122 inh 114 (no result: GSIS activator)
CN1C(=O)/C(=C/c2ccc(N3CCCCCC3)o2)C(=O)NC1=S	Wnt act 44 (no result: NSD2 HMT inh, MITF act)
COc1ccc(N2C(=O)CC(=O)NC2=O)cc1	miR122 inh 236 (no result: MITF act, GSIS activator)
O=C(C1CC(c2ccc(F)cc2)=NO1)N1CCC2(CC1)OCCO2 (configuration not stated)	none
COC(=O)[C@@H]1[C@@H](CO)[C@@H]2Cn3c(ccc(C4=CCCCC4)c3=O)[C@H]1N2C(=O)NC(C)C	none (no result: NSD2 HMT inh, Dyrk1A ADPGlo, Wnt act, MITF act)
COc1ccc(C2c3c(nc(C)[nH]c3=O)Oc3c2c(=O)oc2ccccc32)cc1 (configuration not stated)	Wnt act 36 (no result: Dyrk1A ADPGlo, miR122 inh, MITF act)
CN(C)CCCN=Cc1c(O)n(CCc2ccccc2)c(=O)[nH]c1=O	none (no result: Wnt act, MITF act, GSIS activator)
CN(C)CCCN=Cc1c(O)n(CCc2ccc(F)cc2)c(=O)[nH]c1=O	Wnt act 38 (no result: MITF act, GSIS activator)
NC(N)=N/N=C/c1ccc(N(c2ccccc2)c2ccccc2)cc1	GSIS activator 321 (no result: miR122 inh)
Cc1cc([N+](=O)[O-])c(Cl)cc1NC(=O)C(C)C	none (no result: miR122 inh)
CCN(CC)S(=O)(=O)c1ccc(C)c(NCC(=O)Nc2ccc(C#N)c(Cl)c2)c1	miR122 inh 119
CCn1nc(-c2ccccc2)nc2c(=O)n(C)c(=O)nc1-2	Dyrk1A ADPGlo 68 (no result: NSD2 HMT inh, Wnt act, GSIS activator)
O=C(Cc1ccccc1)N1CC2(C1)[C@@H](c1ccccc1)[C@H](CO)N2Cc1cccc(F)c1	none (no result: NSD2 HMT inh, Dyrk1A ADPGlo, miR122 inh, Wnt act, MITF act)
Nc1c(C(=O)NCC2CCCO2)c2nc3ccccc3nc2n1Cc1ccco1 (configuration not stated)	none (no result: MITF act)
COc1ccc(NP(=O)(Oc2ccc(Cl)cc2)Oc2ccc(Cl)cc2)cc1OC	miR122 inh 136
CN1C[C@@H]2N[C@H](C1)C2c1ccc(Br)cc1 (some centres not stated)	none (no result: NSD2 HMT inh, Dyrk1A ADPGlo, miR122 inh, Wnt act, MITF act)
COc1ccc2c(c1)C(NC(C)=O)CCc1cc(OC)c(OC)c(OC)c1-2 (configuration not stated)	none (no result: MITF act)
CSc1ccc(CN2CCN(Cc3ccccc3Cl)CC2)cc1	none (no result: miR122 inh)
O=C1NC(=O)N(c2ccccc2)C(=O)/C1=C/C=C/c1ccco1	none (no result: NSD2 HMT inh)
CC1CCC(C(C)C)C(OC(=O)Cn2c(COc3ccccc3)[n+](C)c3ccccc32)C1 (configuration not stated)	GSIS activator 154 (no result: NSD2 HMT inh)

Screens (PubChem)
